These results are taken from PubChem BioAssay.

The source made the active and inactive calls. Unless noted, how the calls were made is not given here.

Assay [1] concerns Wnt5a (protein binding on small-molecule microarray). Description: Wnt5a binders on small-molecule microarray, primary screen, biophysical, 635/667 nm fluorescence (AID 1142).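 Further: fluorescence read at 667 nm with signal to noise per printed feature.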 To be noted: 635 nm fluorescence, higher = more signal.
The nature of assay [2]: cell viability in Huh7 cells, primary screen, cytotoxicity control for HCV replication inhibitor project, CellTiter-Glo luminescence, basal, 48 h (AID 1143).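 Further: Huh7 hepatoma cells carrying a hepatitis C replication reporter with no stimulus; test concentration not given here.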 The note with it: Huh7 HCV replicon, higher = more signal, called active from +8 up or from −8 down. For orientation: In ATP-based viability assays light output follows the ATP content of the culture.
Assay [3] in a line: P. aeruginosa biofilm formation inhibitors, primary screen, PAO1 strain, BacTiter-Glo luminescence, LB-PBS (AID 1144). The note with it: 12 h, higher = more signal.
The nature of assay [4]: CREB reporter modulators without forskolin, primary screen, cell-based, PC12, CRE-LacZ reporter, unstimulated (AID 1145). The note with it: no forskolin, luminescence, 4.5 h, higher = more signal, called active from +8 up or from −8 down.
A short description of assay [5]: CREB reporter modulators under forskolin, primary screen, cell-based, PC12, CRE-LacZ reporter, forskolin-stimulated (AID 1146).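 Further: PC12 cells with 6xCRE LacZ reporter stimulated by forskolin 10 µM; beta-galactosidase reporter signal reflecting CREB driven transcription.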 To be noted: luminescence, 4.5 h, higher = more signal, called active from +8 up or from −8 down.
In assay [6] the target is Streptavidin (Streptomyces avidinii) (UniProt P22629). Description: streptavidin binders on small-molecule microarray, primary screen, artefact control for SMM compound annotation, biophysical, 635/667 nm fluorescence (AID 1147).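 Further: signal reflects streptavidin binding to arrayed compounds as a control protein.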 To be noted: streptavidin binding, higher = more signal.
Assay [7] is described as follows: small-molecule binders of probe aInhba, primary screen, biochemical, small-molecule microarray, 635/667 nm fluorescence (AID 1148).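 Further: score merges 667nm spot fluorescence with signal-to-noise for antibody binding to printed compounds.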 The note with it: higher = more signal.
Assay [8] has as its target Torsin-1A (Homo sapiens) (UniProt O14656). Description: torsin A binders from cell lysate, primary screen, small-molecule microarray, wild-type, 635/667 nm (AID 1149). The note with it: COS7 hTOR1A-WT lysate, 635 nm fluorescence, higher = more signal.
Assay [9] has the same target. The assay can be described thus: small-molecule binders of mutant TOR1A in lysate, primary screen, cell lysate, small-molecule microarray, COS7 lysate, 635/667 nm fluorescence (AID 1150).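 Further: score pools 667 nm emission and signal to noise measuring lysate protein binding.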 To be noted: COS7 hTOR1A mutant lysate, 635 nm fluorescence, higher = more signal.
In assay [10] the test system is Sonic hedgehog protein (Shh). The assay can be described thus: small-molecule binders of Shh protein, primary screen, biochemical, small-molecule microarray, 635/667 nm fluorescence (AID 1151).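 Further: Shh protein binding to compounds spotted on small-molecule microarray slides; score combines spot fluorescence intensity with signal-to-noise across triplicate slides.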 To be noted: small-molecule microarray binding, 635 nm fluorescence; higher = more signal.
The nature of assay [11]: E. coli DRC41 culture turbidity changes, primary screen, E. coli filamentation inducer project, strain DRC41, OD650, 48 h (AID 1152).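 Further: E. coli MC1000 strain DRC41 lacking acrAB efflux pump and sulA.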 The note with it: E. coli DRC41 (acrAB sulA), higher = more signal, called active from +8 up or from −8 down.
The nature of assay [12]: small-molecule binders of probe aLefty1, primary screen, biochemical, small-molecule microarray, 635/667 nm fluorescence (AID 1153).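 Further: score merges spot fluorescence with signal-to-noise ratio from the scanned slide images.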 The note with it: higher = more signal.
Assay [13] in a line: PSAC antagonists in infected red cells, primary screen, cell-based, P. falciparum Indochina, OD700, 1 h (AID 1154). The note with it: P. falciparum Indochina infected RBC osmotic lysis, higher = more signal, called active from +8 up or from −8 down.
Assay [14] in a line: PSAC antagonists in infected red cells, primary screen, cell-based, P. falciparum Indochina, OD700, 2 h (AID 1155).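 Further: lysis reports solute entry through the parasite surface anion channel PSAC; channel blockers reduce lysis of infected cells.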 The note with it: P. falciparum Indochina infected erythrocytes, osmotic lysis OD700; higher = more signal, called active from +8 up or from −8 down.
Assay [15] can be described thus: osmotic lysis modulators in infected erythrocytes, primary screen, PSAC antagonist project, cell-based, P. falciparum Indochina, OD700, 3 h (AID 1156). The note with it: higher = more signal, called active from +8 up or from −8 down.
Assay [16] in a line: PSAC antagonists in infected red cells, primary screen, cell-based, P. falciparum Indochina, OD700, 18 h (AID 1157). To be noted: P. falciparum Indochina infected erythrocytes, osmotic lysis OD700, 18 h; higher = more signal, called active from +8 up or from −8 down.
Assay [17] in a line: modulators of S6 phosphorylation in cells, primary screen, cell-based, A549, cytoblot, luminescence, serum-stimulated (AID 1158).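 Further: serum-stimulated A549 lung adenocarcinoma cells; signal is phosphorylated S6 detected by cytoblot immunostaining with HRP secondary.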 To be noted: A549 phospho-S6 cytoblot, 5 h, higher = more signal.
The target of assay [18] is NADPH oxidase 2 (Homo sapiens) (UniProt P04839). Description: NOX2-dependent H2O2 signal modulators, primary screen, NOX inhibitor project, cell-based, HEK293-NOX2, PMA-stimulated, Amplex Red fluorescence (AID 1159). Further: test concentration not given here. To be noted: 45 min, higher = more signal, called active from +8 up or from −8 down.
Assay [19] concerns the target NADPH oxidase 4 (Homo sapiens) (UniProt Q9NPH5). The assay can be described thus: NOX4-dependent H2O2 signal modulators, primary screen, NOX inhibitor project, cell-based, HEK293-NOX4, tetracycline-induced, Amplex Red fluorescence (AID 1160). The note with it: 45 min, higher = more signal, called active from +8 up or from −8 down.
For assay [20], the target named is NADPH oxidase 5 (Homo sapiens) (UniProt Q96PH1). The assay can be described thus: NOX5-dependent H2O2 signal modulators, primary screen, NOX inhibitor project, cell-based, HEK293-NOX5, Amplex Red fluorescence (AID 1161). The note with it: HEK293-NOX5, ionomycin, 45 min, higher = more signal.
Chain of NADPH oxidase 5 (Homo sapiens) (Q96PH1 whole entry, looked up): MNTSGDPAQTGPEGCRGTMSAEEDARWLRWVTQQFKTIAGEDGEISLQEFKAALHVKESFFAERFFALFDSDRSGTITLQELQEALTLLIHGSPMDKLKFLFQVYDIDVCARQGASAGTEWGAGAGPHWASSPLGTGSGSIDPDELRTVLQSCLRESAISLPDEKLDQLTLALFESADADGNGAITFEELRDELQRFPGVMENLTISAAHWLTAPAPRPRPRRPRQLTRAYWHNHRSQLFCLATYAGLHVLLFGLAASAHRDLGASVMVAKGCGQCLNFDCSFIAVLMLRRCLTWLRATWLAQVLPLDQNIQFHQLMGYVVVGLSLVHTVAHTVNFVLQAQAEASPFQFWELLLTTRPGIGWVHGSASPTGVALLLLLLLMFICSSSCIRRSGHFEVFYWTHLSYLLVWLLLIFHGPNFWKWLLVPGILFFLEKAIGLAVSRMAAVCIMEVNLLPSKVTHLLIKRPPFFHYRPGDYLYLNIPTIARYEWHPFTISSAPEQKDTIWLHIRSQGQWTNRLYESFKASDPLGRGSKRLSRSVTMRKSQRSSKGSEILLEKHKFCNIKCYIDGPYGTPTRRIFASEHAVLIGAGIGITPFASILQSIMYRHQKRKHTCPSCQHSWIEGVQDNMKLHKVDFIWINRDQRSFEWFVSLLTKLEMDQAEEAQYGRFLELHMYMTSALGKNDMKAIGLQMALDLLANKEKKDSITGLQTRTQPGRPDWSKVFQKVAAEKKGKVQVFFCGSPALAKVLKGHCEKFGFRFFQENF

Chain of Torsin-1A (Homo sapiens) (O14656 whole entry, looked up): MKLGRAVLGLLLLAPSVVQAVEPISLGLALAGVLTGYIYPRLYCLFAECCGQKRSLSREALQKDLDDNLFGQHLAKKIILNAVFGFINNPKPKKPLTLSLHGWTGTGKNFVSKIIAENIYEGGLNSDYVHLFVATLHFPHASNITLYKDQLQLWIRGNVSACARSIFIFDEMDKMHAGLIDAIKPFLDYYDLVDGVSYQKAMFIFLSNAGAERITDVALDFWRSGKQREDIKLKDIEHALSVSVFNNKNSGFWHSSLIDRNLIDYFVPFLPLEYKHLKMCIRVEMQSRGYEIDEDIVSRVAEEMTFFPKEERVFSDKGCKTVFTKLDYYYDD
Chain of Streptavidin (Streptomyces avidinii) (P22629 whole entry, looked up): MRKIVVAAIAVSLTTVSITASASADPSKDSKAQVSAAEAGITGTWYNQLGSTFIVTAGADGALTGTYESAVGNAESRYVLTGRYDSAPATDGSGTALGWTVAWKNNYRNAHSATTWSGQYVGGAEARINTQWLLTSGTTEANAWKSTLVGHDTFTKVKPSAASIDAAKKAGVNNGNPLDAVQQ
Chain of NADPH oxidase 2 (Homo sapiens) (P04839 whole entry, looked up): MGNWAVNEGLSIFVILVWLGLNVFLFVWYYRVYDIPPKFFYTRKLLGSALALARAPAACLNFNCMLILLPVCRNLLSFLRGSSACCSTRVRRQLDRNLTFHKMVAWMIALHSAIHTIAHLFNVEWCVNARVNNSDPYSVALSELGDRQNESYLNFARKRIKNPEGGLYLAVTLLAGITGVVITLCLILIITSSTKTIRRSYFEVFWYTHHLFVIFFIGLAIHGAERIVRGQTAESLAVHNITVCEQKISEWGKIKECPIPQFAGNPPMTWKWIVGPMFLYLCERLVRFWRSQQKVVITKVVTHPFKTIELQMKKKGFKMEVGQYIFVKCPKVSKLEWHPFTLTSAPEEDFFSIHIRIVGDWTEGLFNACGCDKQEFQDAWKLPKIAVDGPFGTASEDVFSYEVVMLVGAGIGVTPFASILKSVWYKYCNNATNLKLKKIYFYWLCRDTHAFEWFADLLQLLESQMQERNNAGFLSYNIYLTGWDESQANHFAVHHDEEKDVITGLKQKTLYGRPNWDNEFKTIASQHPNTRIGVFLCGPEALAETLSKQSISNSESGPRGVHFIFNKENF
Chain of NADPH oxidase 4 (Homo sapiens) (Q9NPH5 whole entry, looked up): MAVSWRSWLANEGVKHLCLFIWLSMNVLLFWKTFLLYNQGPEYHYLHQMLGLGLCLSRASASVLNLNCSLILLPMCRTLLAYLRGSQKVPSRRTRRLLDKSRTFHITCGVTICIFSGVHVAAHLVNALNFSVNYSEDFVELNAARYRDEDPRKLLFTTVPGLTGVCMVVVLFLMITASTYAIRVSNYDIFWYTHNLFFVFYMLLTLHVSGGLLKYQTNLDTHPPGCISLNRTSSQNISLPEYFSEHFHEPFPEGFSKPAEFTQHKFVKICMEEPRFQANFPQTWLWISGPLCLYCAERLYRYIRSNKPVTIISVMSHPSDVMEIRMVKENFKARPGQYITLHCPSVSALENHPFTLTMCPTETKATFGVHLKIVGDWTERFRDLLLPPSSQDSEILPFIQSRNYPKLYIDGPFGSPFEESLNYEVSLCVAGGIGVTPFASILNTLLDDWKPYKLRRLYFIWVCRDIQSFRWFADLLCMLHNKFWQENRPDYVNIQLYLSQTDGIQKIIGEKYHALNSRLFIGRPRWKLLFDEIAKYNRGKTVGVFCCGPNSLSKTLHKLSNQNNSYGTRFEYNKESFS

Regarding `CC(=O)NCCCC[C@@H]1NC(=O)[C@@H]2C[C@H](C(=O)NCCCC[N+](C)(C)C)[C@H](c3ccc(O)cc3)N2C1=O`, the composite z-score in assay [1] is 0.522; in [6] it was -0.146; in assay [7] it was 0.242; with Torsin-1A (Homo sapiens) [8], 0.804; in the assay with Torsin-1A (Homo sapiens) [9] it was 0.547; in assay [10], 2.24. Further, the composite z-score in [12] was determined as 0.389. The z-score in assay [2] is -2.24 (inactive); in assay [3] it was -0.279 (inactive); in assay [4] it was -0.122 (inactive); in assay [5], -0.528 (inactive); in assay [11], -0.003 (inactive); in assay [13], 0.369 (inactive). For the same molecule, the z-score is -1.08 (inactive) in assay [14]; 0.267 (inactive) in [15]; -2.27 (inactive) in assay [16]; 1.34 in [17]; -3.26 (inactive) in assay [18]; -2.25 (inactive) in assay [19]. In assay [20], the z-score was -4.41.
For `COC(=O)c1c2oc(c1C(=O)OC)C(=O)N(C)Cc1cn(nn1)C[C@H](Cc1ccccc1)NC(=O)N[C@H](CO)CC2`, the composite z-score is -0.334 in [1]; -0.403 in assay [6]; -0.0576 in [7]; -0.794 in the assay with Torsin-1A (Homo sapiens) [8]; -0.641 with Torsin-1A (Homo sapiens) [9]; 0.624 in [10]. Also, the composite z-score in assay [12] is -0.0954. Further, the z-score in assay [2] was 0.336 (inactive); in [3], 0.553 (inactive); in assay [4], 0.148 (inactive); in assay [5], -0.324 (inactive); in assay [11], -0.878 (inactive); in assay [13], 0.965 (inactive). Besides, the z-score is 0.308 (inactive) in assay [14]; -0.119 (inactive) in assay [15]; 0.728 (inactive) in [16]; -0.638 in assay [17]; 0.0368 (inactive) in [18]; 0.338 (inactive) in assay [19]. The molecule further registered a z-score in [20] of 0.282.
As for `Cc1cc(C)c(C(O)C2C=CC3C(=O)N(c4ccccc4)C(=O)C3N2Nc2ccc(C(C)C)cc2)c(C)c1` (stereo not given), the composite z-score in assay [1] is 0.704; in [6] it was 1.71; in assay [7], 0.375; in the assay with Torsin-1A (Homo sapiens) [8], 0.385; with Torsin-1A (Homo sapiens) [9], 0.333; in [10], -0.297. The same molecule registered a composite z-score in [12] of 0.51. In addition, the z-score in assay [2] is 0.366 (inactive); in [3], -0.342 (inactive); in assay [4] it was 0.629 (inactive); in [5], 1.07 (inactive); in assay [11] it was -1.53 (inactive); in assay [13], 1.02 (inactive). The z-score in [14] was 1.14 (inactive); in assay [15], 0.858 (inactive); in [16] it was 1.05 (inactive); in [17], -0.484; in assay [18], -1.82 (inactive); in assay [19], -3.87 (inactive). For the same molecule, the z-score in assay [20] was -7.33.
In the case of `C=C(C)[C@@H]1CC=C(C(O)C2C=CC3C(=O)N(c4ccccc4)C(=O)C3N2Nc2ccccc2F)CC1` (stereo not given in full), the composite z-score in assay [1] was 0.29; in assay [6], 1.31; in assay [7], 0.153; with Torsin-1A (Homo sapiens) [8], 0.0552; in the assay with Torsin-1A (Homo sapiens) [9] it was 0.77; in [10] it was 0.27. Further, the composite z-score in assay [12] was 0.744. Also, the z-score in assay [2] is 0.581 (inactive); in [3], -0.887 (inactive); in assay [4], 0.24 (inactive); in assay [5], 0.493 (inactive); in assay [11], -1.79 (inactive); in assay [13], 0.19 (inactive). The z-score was 1.01 (inactive) in assay [14]; 0.039 (inactive) in assay [15]; 1.1 (inactive) in assay [16]; -1.23 in assay [17]; 0.032 (inactive) in assay [18]; -1.64 (inactive) in assay [19]. In addition, in assay [20], the z-score is -2.14.
